Inconclusive results are not listed. Active and inactive are the calls of the source. Unless noted, calls follow the shape of the dose curve; as a rule, active = well fitted curve in the direction sought with a large enough effect in the repeat runs; inconclusive = weak or mixed curves; inactive = no such curve, though single readings can be large; an effect the other way counts as inactive or inconclusive.

Here are results for seven compounds from PubChem BioAssay (Tox21).

Assay [1] is described as follows: qHTS assay to identify small molecule antagonists of the estrogen receptor alpha (ER-alpha) signaling pathway using the BG1 cell line in the presence of 0.1 nM 17-beta-estradiol - cell viability counter screen (AID 1259241). Also: nearly all actives have a fitted effect of over 40% in size. In outline:
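VM7Luc4E2 cells (endogenous full-length ER-alpha, 4xERE-luciferase), cultured 5 days in charcoal-stripped serum, exposed to compounds with 0.1 nM 17beta-estradiol (final) for 22 hr at 37C. Viability read in same wells as live-cell protease fluorescence after 30 min.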

Assay [2] is described as follows: qHTS assay to identify small molecule antagonists of the androgen receptor (AR) signaling pathway using the MDA cell line in the presence of 0.5 nM R1881 - cell viability counter screen (AID 1259242). Also: nearly all actives have a fitted effect of over 45% in size. In a few lines: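 Viability of MDA-kb2 cells was multiplexed with the luciferase AR readout; after 16 hr with compounds and R1881 at 0.5 nM final, CellTiter-Fluor fluorescence was recorded.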

For assay [3], the target named is Androgen receptor (Homo sapiens) (UniProt P10275). Put plainly: qHTS assay to identify small molecule antagonists of the androgen receptor (AR) signaling pathway using the MDA cell line in the presence of 0.5 nM R1881 (AID 1259243). Also: nearly all actives have a fitted effect of over 50% in size. Also: potency is read from the fitted curve at half-maximal effect. In outline:
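Reporter cells cultured without CO2 receive test chemicals, then 0.5 nM R1881 final; after 16 hr at 37C, ONE-Glo is added and light output recorded.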

Assay [4] can be described thus: qHTS assay to identify small molecule HDAC inhibitors (AID 1259364).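 Also: wild-type HCT-116 cells with endogenous class I/II HDAC activity; top concentration of the series differs between compounds; nearly all actives have a fitted effect of over 45% in size.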 In outline:
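Read-out: luminescence of HDAC-Glo I/II reagent, 30 min RT, reflecting class I/II deacetylase activity in whole HCT-116 cells pre-exposed 2 h to DMSO-dissolved compounds.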

The nature of assay [5]: qHTS assay to identify small molecule HDAC inhibitors - cell viability counter screen (AID 1259365). Also: series mostly up to about 92 µM; nearly all actives have a fitted effect of over 50% in size. In a few lines: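 Wild-type HCT-116 cells, 1,500/well, cultured overnight, then compound-treated 2 h at 37 C. Viability measured as ATP luminescence with CellTiter-Glo after 30 min at room temperature.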
The nature of assay [6]: qHTS assay to identify small molecule agonists of the sonic hedgehog signaling (Shh) pathway - cell viability counter screen (AID 1259366). Also: nearly all actives have a fitted effect of over 50% in size. Also: potency is read from the fitted curve at half-maximal effect. In outline: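 NIH/3T3-derived Gli1-Luc reporter cells, 2,000 per well, received compound after 4 h and were treated about 23 h at 37C. Viability measured in the same wells by CellTiter-Fluor fluorescence after 1 h.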
Assay [7] in a line: qHTS assay to identify small molecule antagonists of the sonic hedgehog signaling (Shh) pathway - cell viability counter screen (AID 1259367). Also: nearly all actives have a fitted effect of over 55% in size. Also: potency is read from the fitted curve at half-maximal effect. In a few lines: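 After a 4 hr settling period, 3T3 Gli1-Luc cells were treated with DMSO-dissolved chemicals and conditioned medium, kept 24 hr at 37C in 5% CO2, and assayed for viability by CellTiter-Fluor fluorescence following 1 hr reagent incubation.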

Assay [8] in a line: qHTS assay to identify small molecule agonists of the sonic hedgehog signaling (Shh) pathway (AID 1259368; calls by dose curve;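 also: NIH/3T3-derived 3T3Gli1-Luc cells carrying a stable Gli1-driven firefly luciferase reporter; series mostly up to about 92 µM; nearly all actives have a fitted effect of over 15% in size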). In outline:
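A Gli1 transcriptional response element controlled firefly luciferase in 3T3Gli1-Luc cells. Compounds and a positive control were added 4 hr after plating, and cells were incubated a further 24 hr at 37 C before luminescence detection.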

The nature of assay [9]: qHTS assay to identify small molecule antagonists of the sonic hedgehog signaling (Shh) pathway (AID 1259369; calls by dose curve; also: nearly all actives have a fitted effect of over 45% in size; also: potency is read from the fitted curve at half-maximal effect). In a few lines: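 For antagonist detection, the reporter line received test compounds together with conditioned medium, incubated 24hr at 37 C, 5% CO2, then luminescence was recorded following 30min room-temperature luciferase reagent incubation.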
For assay [10], the target named is Androgen receptor (Homo sapiens) (UniProt P10275). Put plainly: qHTS assay to identify small molecule agonists of the androgen receptor (AR) signaling pathway in the presence of an antagonist (AID 1259381; calls by dose curve; also: nearly all actives have a fitted effect of over 15% in size; also: potency is read from the fitted curve at half-maximal effect). In outline: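 Test compounds at 15 concentrations were incubated for 16hr with MDA-kb2 reporter cells in presence of 3.0uM nilutamide (final). Signal: ONE-Glo luciferase luminescence.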
Androgen receptor (Homo sapiens), sequence (P10275 whole entry, looked up): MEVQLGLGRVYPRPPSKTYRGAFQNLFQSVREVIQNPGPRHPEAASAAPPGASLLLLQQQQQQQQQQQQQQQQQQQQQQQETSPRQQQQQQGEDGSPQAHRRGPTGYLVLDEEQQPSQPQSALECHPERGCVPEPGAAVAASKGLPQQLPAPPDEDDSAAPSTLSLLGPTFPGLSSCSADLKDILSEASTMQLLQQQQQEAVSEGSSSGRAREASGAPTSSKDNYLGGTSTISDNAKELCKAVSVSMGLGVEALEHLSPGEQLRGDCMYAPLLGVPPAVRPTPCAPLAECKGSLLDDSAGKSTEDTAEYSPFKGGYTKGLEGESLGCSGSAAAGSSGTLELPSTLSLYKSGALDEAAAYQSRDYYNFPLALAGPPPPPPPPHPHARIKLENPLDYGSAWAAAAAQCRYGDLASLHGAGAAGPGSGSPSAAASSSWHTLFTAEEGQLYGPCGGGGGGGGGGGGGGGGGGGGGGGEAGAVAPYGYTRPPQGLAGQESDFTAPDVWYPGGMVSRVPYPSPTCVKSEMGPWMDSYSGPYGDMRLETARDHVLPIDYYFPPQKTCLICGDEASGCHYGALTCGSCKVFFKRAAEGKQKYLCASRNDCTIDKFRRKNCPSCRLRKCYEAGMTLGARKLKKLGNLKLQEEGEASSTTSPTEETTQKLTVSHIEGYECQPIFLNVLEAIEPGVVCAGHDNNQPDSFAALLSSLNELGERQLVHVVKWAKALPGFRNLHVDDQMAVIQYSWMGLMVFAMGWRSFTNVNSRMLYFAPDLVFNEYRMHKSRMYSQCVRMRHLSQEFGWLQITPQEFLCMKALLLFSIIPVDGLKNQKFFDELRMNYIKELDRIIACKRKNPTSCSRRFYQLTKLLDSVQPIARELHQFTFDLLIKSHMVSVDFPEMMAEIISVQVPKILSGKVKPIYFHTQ

Assay [11] concerns the target Estrogen receptor (Homo sapiens) (UniProt P03372). Put plainly: qHTS assay to identify small molecule agonists of the estrogen receptor alpha (ER-alpha) signaling pathway in the presence of an antagonist (AID 1259383; calls by dose curve; also: top concentration of the series differs between compounds; nearly all actives have a fitted effect of over 15% in size). In a few lines:
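Stably transfected VM7Luc4E2 reporter cells, kept 5 days in charcoal-stripped serum, received ICI-182,780 at 10.0nM final before compound addition. Following 22hr incubation at 37C and 5% CO2, luciferase signal was read by luminescence.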

Assay [12] in a line: qHTS assay to identify small molecule agonists or antagonists of the thyroid stimulating hormone receptor (TSHR) signaling pathway - wild type cell line counter screen (AID 1259384; calls by dose curve). In a few lines:
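Wild-type HEK293 cells were plated 18 h at 37 C/5% CO2, pin-dosed with compound plus Ro20-1724 medium, held 30 min at room temperature, then given cAMP-d2 and anti-cAMP-cryptate; fluorescence was read after 1 h. Fifteen concentrations, triplicate.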

Assay [13] has as its target Thyrotropin receptor (Homo sapiens) (UniProt P16473). The assay can be described thus: qHTS assay to identify small molecule antagonists of the thyroid stimulating hormone receptor (TSHR) signaling pathway (AID 1259385; calls by dose curve; also: nearly all actives have a fitted effect of over 20% in size). In a few lines:
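TSHR-HEK293 cells were plated and held 18 h at 37C/5% CO2, then given compound plus Ro20-1724 and stimulated with TSH at 1.5 ng/mL final. After 30 min at room temperature, cAMP was detected with cAMP-d2/anti-cAMP-cryptate (1 h) by fluorescence.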

Assay [14] concerns the target Estrogen receptor beta (Homo sapiens) (UniProt Q92731). Put plainly: qHTS assay to identify small molecule antagonists of the estrogen receptor beta (ER-beta) signaling pathway (AID 1259378; active = well fitted inhibition curve with a large enough effect in the signal ratio in the repeat runs, not every such curve was filed as active; the % refers to the signal ratio; also: potency is read from the fitted curve at half-maximal effect). In outline: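 ER-beta-UAS-bla HEK293T (GripTite) cells in 2% charcoal-stripped FBS medium were preincubated 6 hr at 37C, dosed with compound, then stimulated with 1 nM E2 (final) for 16 hr; beta-lactamase reporter read by B/G FRET fluorescence after 2 hr substrate loading.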

Assay [15] is described as follows: qHTS assay to identify small molecule agonists of the estrogen receptor beta (ER-beta) signaling pathway - cell viability counter screen (AID 1259380). Also: nearly all actives have a fitted effect of over 30% in size. Also: potency is read from the fitted curve at half-maximal effect. In a few lines: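 CellTiter-Glo read, 30 min RT, same wells as bla assay; cells ER-beta-UAS-bla HEK293T; 16 hr compound, 37C; medium 2% charcoal-stripped FBS.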
Assay [16] in a line: qHTS assay to identify small molecule antagonists of the estrogen receptor beta (ER-beta) signaling pathway - cell viability counter screen (AID 1259382). Also: nearly all actives have a fitted effect of over 55% in size. Also: potency is read from the fitted curve at half-maximal effect. In outline:
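In this multiplexed counter screen, cells were seeded at 2,000 per well in medium with 2% charcoal-stripped FBS and incubated 6 hr before compound and 1nM final E2 were added. Sixteen hours later, ATP-based luminescence reported viability.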

The target in assay [17] is Estrogen receptor (Homo sapiens) (UniProt P03372). Put plainly: qHTS assay to identify small molecule antagonists of the estrogen receptor alpha (ER-alpha) signaling pathway using the BG1 cell line in the presence of 0.1 nM 17-beta-estradiol (AID 1259244). Also: nearly all actives have a fitted effect of over 50% in size. In a few lines:
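Estradiol at 0.1 nM (final) stimulates the endogenous ER-alpha of VM7Luc4E2 cells carrying an ERE-driven luciferase; compounds are co-incubated 22 h at 37C and luciferase output quantified by luminescence.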

The nature of assay [18]: qHTS assay to identify small molecule agonists of the androgen receptor (AR) signaling pathway in the presence of an antagonist - cell viability counter screen (AID 1259379).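 Also: MDA-kb2 human breast cancer cells carrying an MMTV luciferase reporter; series mostly up to about 92 µM; nearly all actives have a fitted effect of over 25% in size.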 In a few lines: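 Seed MDA-kb2 at 3,000 cells/well; incubate 5 hr, 37C, 0% CO2. Add nilutamide to 3.0uM final, then pin compounds at 15 concentrations. Incubate 16 hr. Add CellTiter-Fluor at 15 hr, read fluorescence after 1 hr.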

Assay [19] deals with Estrogen receptor beta (Homo sapiens) (UniProt Q92731). Put plainly: qHTS assay to identify small molecule agonists of the estrogen receptor beta (ER-beta) signaling pathway (AID 1259377; active = well fitted activation curve with a large enough effect in the signal ratio in the repeat runs, not every such curve was filed as active; the % refers to the signal ratio). In outline: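 ER-beta-UAS-bla HEK293T cells in medium with 2% charcoal-stripped FBS were exposed to compounds for 16 h at 37C. Beta-lactamase reporter activity was read as fluorescence after 2 h with LiveBLAzer B/G FRET substrate at room temperature.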
Estrogen receptor beta (Homo sapiens), sequence (Q92731 whole entry, looked up): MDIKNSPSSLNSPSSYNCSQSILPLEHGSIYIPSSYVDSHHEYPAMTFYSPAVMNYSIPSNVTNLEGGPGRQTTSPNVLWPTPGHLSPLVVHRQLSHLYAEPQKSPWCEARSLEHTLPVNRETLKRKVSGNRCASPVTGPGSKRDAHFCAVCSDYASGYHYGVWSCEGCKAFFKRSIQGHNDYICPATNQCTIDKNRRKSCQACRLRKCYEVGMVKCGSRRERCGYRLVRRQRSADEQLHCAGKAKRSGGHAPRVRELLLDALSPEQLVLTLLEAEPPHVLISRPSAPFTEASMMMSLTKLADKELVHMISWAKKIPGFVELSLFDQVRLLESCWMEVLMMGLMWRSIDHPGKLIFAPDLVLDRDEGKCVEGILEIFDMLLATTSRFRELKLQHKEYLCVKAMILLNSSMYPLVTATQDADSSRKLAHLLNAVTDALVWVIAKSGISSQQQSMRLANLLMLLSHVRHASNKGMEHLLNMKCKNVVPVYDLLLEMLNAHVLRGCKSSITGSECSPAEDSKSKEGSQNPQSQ

Thyrotropin receptor (Homo sapiens), sequence (P16473 whole entry, looked up): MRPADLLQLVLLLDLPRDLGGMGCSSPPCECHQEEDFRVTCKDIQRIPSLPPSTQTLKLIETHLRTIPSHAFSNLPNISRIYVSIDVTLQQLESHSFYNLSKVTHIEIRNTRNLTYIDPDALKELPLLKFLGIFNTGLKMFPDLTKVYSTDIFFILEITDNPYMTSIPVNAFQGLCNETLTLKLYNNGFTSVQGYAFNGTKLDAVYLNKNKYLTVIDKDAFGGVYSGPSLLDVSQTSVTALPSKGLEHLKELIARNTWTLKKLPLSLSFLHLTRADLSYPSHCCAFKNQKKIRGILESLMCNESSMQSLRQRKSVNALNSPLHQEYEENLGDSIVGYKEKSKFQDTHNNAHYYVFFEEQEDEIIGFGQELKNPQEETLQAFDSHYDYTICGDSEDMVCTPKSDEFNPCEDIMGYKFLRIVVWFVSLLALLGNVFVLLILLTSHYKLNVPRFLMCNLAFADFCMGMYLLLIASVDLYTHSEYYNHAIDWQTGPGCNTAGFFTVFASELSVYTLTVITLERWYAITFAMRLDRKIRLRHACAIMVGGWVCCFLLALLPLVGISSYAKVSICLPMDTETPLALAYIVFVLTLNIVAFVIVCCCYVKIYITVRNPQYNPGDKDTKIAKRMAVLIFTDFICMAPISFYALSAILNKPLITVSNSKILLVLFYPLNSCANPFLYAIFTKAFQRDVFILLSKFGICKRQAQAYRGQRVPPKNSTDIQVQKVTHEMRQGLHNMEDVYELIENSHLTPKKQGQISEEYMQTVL
Estrogen receptor (Homo sapiens), sequence (P03372 whole entry, looked up): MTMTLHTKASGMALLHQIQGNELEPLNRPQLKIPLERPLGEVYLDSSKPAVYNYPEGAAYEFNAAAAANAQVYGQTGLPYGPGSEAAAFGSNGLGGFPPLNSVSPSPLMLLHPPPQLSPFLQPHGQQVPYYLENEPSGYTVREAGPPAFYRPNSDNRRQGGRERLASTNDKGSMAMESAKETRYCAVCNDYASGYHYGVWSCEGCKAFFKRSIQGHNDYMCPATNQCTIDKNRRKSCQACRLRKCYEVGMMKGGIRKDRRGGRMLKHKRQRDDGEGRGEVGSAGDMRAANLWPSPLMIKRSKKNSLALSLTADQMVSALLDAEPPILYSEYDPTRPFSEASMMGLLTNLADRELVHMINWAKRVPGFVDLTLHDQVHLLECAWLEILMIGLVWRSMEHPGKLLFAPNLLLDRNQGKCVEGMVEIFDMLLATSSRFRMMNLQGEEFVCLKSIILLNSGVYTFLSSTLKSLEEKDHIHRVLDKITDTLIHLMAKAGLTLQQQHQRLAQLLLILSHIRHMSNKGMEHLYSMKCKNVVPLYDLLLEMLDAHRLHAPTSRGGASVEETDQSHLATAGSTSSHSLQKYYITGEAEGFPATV

For the compound `CC(C)(C)C(O)C(Oc1ccc(-c2ccccc2)cc1)n1cncn1` (stereo not given), the Potency entry in assay [1], in assay [2], in assay [4], in assay [5], in assay [8] and in assay [10] was “inactive” in each case. The Potency result in assay [11] and in assay [13] was “inactive” in each case. The Potency in [3] was 30.6 µM (active); in [6] it was 30.6 µM (active); in [7] it was 24.3 µM (active); in [9], 12.2 µM (active). Also, the compound was classed as inactive in assay [12].
As for `C[C@]12Cc3nonc3C[C@@H]1CC[C@@H]1[C@@H]2CC[C@@]2(C)[C@H]1CC[C@]2(C)O`, the Potency entry in assay [1], in assay [2], in assay [4], in assay [5], in assay [7] and in [8] was “inactive” each time. Also, the Potency entry in assay [11] and in [13] was “inactive” throughout. Moreover, the Potency is 21.1 µM (active) in assay [3]; 18.8 µM (active) in assay [14]; 26.6 µM (active) in assay [15]; 0.0237 µM (active) in assay [10]; 29.8 µM (active) in [16]. Besides, in assay [12], the compound was called inactive.
Consider `CC(=[OH+])/C=C(/C)[O-].CC(=[OH+])/C=C(\C)[O-].CC(=[OH+])/C=C(\C)[O-].[Fe]`, for which the Potency result in [1], in assay [2], in [17], in [4], in assay [5] and in assay [6] was “inactive” throughout. Moreover, the Potency result in [7], in [8], in [9], in [18], in [15] and in [16] was “inactive” throughout. The Potency entry in assay [11] was “inactive”.
As for `Cc1ccc(OP(=O)(Oc2ccccc2)Oc2ccccc2)cc1`, the Potency entry in assay [1], in [2], in assay [17], in assay [4], in assay [5] and in assay [6] was “inactive” each time. Besides, the Potency result in [7], in [8], in assay [18], in assay [10], in assay [11] and in [13] was “inactive” throughout. The figures for the Potency in [9], in assay [14] and in [15] were 17.5 µM (active), 24.7 µM (active) and 31.1 µM (active), respectively. In addition, the compound was called inactive in assay [12].
`CCCCCCCCCCCCCCC(Br)C(=O)O` (stereo not given): the Potency entry in [1], in assay [2], in [17], in assay [4], in assay [5] and in assay [6] was “inactive” in each case. In addition, the Potency entry in [7], in assay [8], in assay [9], in assay [19], in assay [14] and in assay [18] was “inactive” throughout. Besides, the Potency entry in [16] and in [11] was “inactive” each time.
For the compound `Cc1cc(C)cc(OP(=O)(Oc2cc(C)cc(C)c2)Oc2cc(C)cc(C)c2)c1`, the Potency entry in assay [1], in assay [2], in assay [17], in [4], in assay [5] and in assay [6] was “inactive” throughout. In addition, the Potency result in assay [7], in assay [8], in [19], in assay [14], in [18] and in assay [15] was “inactive” in each case. Further, the Potency result in assay [16] and in assay [11] was “inactive” in each case. Also, in assay [12], the call was inactive.
Turning to `N#CC(Cl)Cl`, the Potency entry in assay [1], in assay [2], in assay [3], in assay [4], in assay [5] and in assay [6] was “inactive” throughout. The Potency result in [7], in assay [8], in [19], in assay [18], in [15] and in assay [16] was “inactive” throughout. Also, in assay [13], the Potency entry is “inactive”. Besides, the Potency in assay [10] is 47.3 µM (active). Also, in [12], the compound was called inactive.
